In the library only some 2.9% were active in any assay of this set; here they are far more common.
EBV LMP1 NFkB: Epstein-Barr LMP1 NF-kappaB reporter inhibition. LMP1-induced NF-kappaB luciferase reporter cells, luminescence. inhibition, % at 12.5 µM. 350,000 tested, 0.69% active; in the data active = inhibition above about 41%; inconclusive = no clear call, values can overlap the other calls;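 also: 0% = neutral control wells and 100% = reference inhibitor control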
Shn3 3UTR inh: Schnurri-3 reporter inhibition in Clone20 osteoblasts. Clone20 osteoblast Shn3 3'UTR firefly luciferase, 24 h. inhibition, % at 12.5 µM. 360,000 tested, 0.52% active;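 active = mean inhibition of at least 75% with every replicate also reaching 75%; inconclusive = mean inhibition at least 75% but some replicate below; inactive = mean inhibition below 75%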;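 also: 0% = median of neutral control wells and 100% = pilot-screen positive control compound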
Peg3 promoter: Peg3 promoter activity inhibition; inhibition, % at 20 µM; HeLa PEG-Prom luciferase reporter, luminescence, overnight; AID 588405; 360,000 tested, 1.7% active;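 active = inhibition of at least 50% at 20 µM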
CF NFkB block: cystic fibrosis NF-kB activation inhibition; KKLEB NF-kB-GFP reporter, PAF-induced, GFP fluorescence overnight; inhibition, % at 5 µM; 360,000 tested, 0.86% active; AID 588850;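 active = at least 50% inhibition at 5 µM, scaled per plate between neutral and stimulator controls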;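 also: PAF is a Pseudomonas aeruginosa culture filtrate used as stimulus; plate controls were PAF-stimulated DMSO wells for no effect and unstimulated DMSO wells for full effect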
HIF-2a block: HIF-2a inhibition; 786-0 RCC cells HIF-2a reporter, luciferase luminescence, overnight; inhibition, % at 18.8 µM; 360,000 tested, 0.72% active; AID 624352;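 active = inhibition of the luminescence signal of 40% or more relative to plate controls, in a single-dose primary screen at 18.75 µM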
KKLEB tox: CF airway cell cytotoxicity counter-screen; KKLEB CF airway cells viability, ATPlite luminescence, overnight; stronger effect = lower value; cells stimulated with P. aeruginosa culture filtrate; activity change (cytotoxicity), % at 5 µM; 360,000 tested, 0.36% active; AID 602141;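 active = corrected activity change at or below -50% at 5 µM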
CF NFkB inh conf: confirmation of cystic fibrosis induced NF-kB inhibitors | shares compounds with CF NFkB block | KKLEB CF airway cells, PAF-induced NF-kB-GFP fluorescence, overnight | inhibition, % at 5 µM | 1,300 tested, 64% active | AID 602472; in the data active = inhibition above about 40%;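 also: stimulus PAF is a Pseudomonas aeruginosa filtrate and not platelet activating factor; plate controls were DMSO wells with stimulus for no effect and unstimulated DMSO wells for full effect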
An asterisk follows results filed as active; u = inconclusive; x = not tested or not shown.

SMILES	EBV LMP1 NFkB	Shn3 3UTR inh	Peg3 promoter	CF NFkB block	HIF-2a block	KKLEB tox	CF NFkB inh conf
COc1ccc(OC)c(-c2c(C#N)c(N)nc3c2c(=O)nc2sccn23)c1	-3	-5	2	0	21	8	x
CCCC(=O)N1CCN(c2ccc(NC(=O)c3ccc([N+](=O)[O-])o3)cc2Cl)CC1	-29	96*	111*	74*	90*	-36	35
Cc1ccc(S(=O)(=O)c2c(C(=O)c3ccccc3)cnc3cc4c(cc23)OCCO4)cc1	6	-4	26	51*	8	-44	-35
Cc1ccc(-c2ccc(CN3C(C)C(=O)N(Cc4cn(CC5CCCCC5)nn4)CCS3(=O)=O)cc2)cc1 (stereo unspecified)	-8	18	12	76*	-35	-24	40
CCOC(=O)c1ccc(-n2[nH]c(-c3ccccc3)cc2=O)cc1	3	-18	-22	64*	-19	-48	76*
CCNc1ccc(C(=O)OC(C(=O)NC(N)=O)C(C)C)cc1[N+](=O)[O-] (stereo unspecified)	-3	8	-14	10	8	-12	x
S=C(NCc1ccccc1)C(=S)NCc1ccccc1	-21	19	-37	6	-81	-15	x
CC(=O)Oc1c(Cl)cc(N(C(C)=O)S(=O)(=O)c2ccccc2)c2ccccc12	x	11	4	57*	2	-19	54*
O=C(Nc1ccccc1)c1c(F)c(F)c(F)c(F)c1F	-3	-2	-21	6	9	-8	x
S=c1sc2c(Cl)ncnc2n1-c1ccccc1	27	-7	112*	78*	84*	-28	25
Cc1nn(-c2ccccn2)c2c1-c1nc(N)ncc1CC2	5	-64	-235	58*	-163	-12	54*
O=C(c1cc([N+](=O)[O-])ccc1N1CCOCC1)N1CCN(c2ccccc2)CC1	13	3	-11	53*	22	-37	59*
NC(=S)NN=C1C=CCCC1	-3	-5	-9	8	-68	-6	x
COC(=O)c1cc(C(=O)Nc2nc3ccccc3[nH]2)cc([N+](=O)[O-])c1	-10	-21	-139	-39	-123	-1	x
Cn1cc([N+](=O)[O-])c(C(=O)Nc2ccc(-c3nc4ccccc4o3)cc2)n1	-22	7	51*	68*	-35	-36	-87
COc1ccc(OCC(=O)NNC(=O)Cn2c(=O)cnc3ccccc32)cc1	6	-13	1	8	7	-21	x
COc1ccccc1CNC(=O)C(=O)NCC1OCCCN1S(=O)(=O)c1ccc(F)cc1C (stereo unspecified)	-11	9	8	-10	5	4	x
NC(c1csc(Nc2cc(NCc3ccco3)ncn2)n1)c1ccccc1Cl (stereo unspecified)	x	27	13	39	28	-24	x
COC(=O)N1C(=O)[C@@](c2ccccc2)(C(C)C)N1C(=O)OC	7	17	29	58*	11	6	51*
Cc1ccnc(Nc2nc(-c3sc(C)nc3C)cs2)c1	-27	-21	4	55*	-396	-17	91*
CCOC(=O)CN1N=C(c2ccc(C)cc2)CCC1=O	3	8	-8	-8	11	-7	x
O=C(Nc1nc2c(F)cc(F)cc2s1)c1ccc([N+](=O)[O-])o1	-24	-75	-61	86*	-256	-41	16
O=C(Nc1nc2ccccc2[nH]1)c1cccc(F)c1	0	-20	-130	-8	-134	-6	x
CCOC(=O)Nc1ccc2c(c1)N(C(=O)CCN(CC)CC)c1ccccc1S2=O (stereo unspecified)	3	1	58*	91*	28	-30	43*
CCC(CO)Oc1cc(NCc2cc(C)cc(C)c2)c2ncn(C(C)C)c2c1 (stereo unspecified)	-12	3	-20	67*	3	-4	24
SMILES	EBV LMP1 NFkB	Shn3 3UTR inh	Peg3 promoter	CF NFkB block	HIF-2a block	KKLEB tox	CF NFkB inh conf
CC(=O)Nc1ccc(/C=C/C(=O)c2ccc3c(c2)OCCO3)cc1	11	-23	-165	-6	-26	-13	x
c1csc(Cc2nn3c(-c4ccncc4)nnc3s2)c1	10	6	-5	50*	18	5	49*
CCN(CC(=O)Nc1c(F)cccc1F)C(=O)Cc1ccc(S(=O)(=O)N2CCOCC2)s1	2	-3	7	6	-6	-8	x
CCn1c(=O)c2c(cnn2C)c2ccccc21	47*	27	4	72*	17	-15	78*
Cn1cnc([N+](=O)[O-])c1NC(C)(C)C	5	-12	20	0	18	-2	x
COc1ccc(NC(=O)c2cc(C)nc3ccccc23)cc1S(=O)(=O)N1CCOCC1	-2	-5	-30	11	12	-6	x
COc1cccc(-c2ncc3ccccc3c2COC(=O)c2cccc(Br)c2)c1	-14	20	7	16	-30	-10	x
CC(C)C(=O)N1CCN(c2ccc(NC(=O)c3ccc(Br)o3)cc2)CC1	-9	3	-5	5	-19	8	x
c1cnc2ccc(-n3ccnc3)cc2c1	x	0	2	55*	4	-27	49*
COCCN1Cc2cccc(C(=O)Nc3cccc(-c4nc5ccccc5[nH]4)c3)c2C1=O	2	9	22	57*	-138	-20	68*
CCOC(=O)c1cccc(NS(=O)(=O)c2ccc(NC(C)=O)cc2)c1	15	54	10	52*	16	0	44*
CCC(=O)c1ccc(O)c(CC=C(C)C)c1	-3	-6	-3	57*	20	-8	64*
Cc1ccc(S(=O)(=O)n2cc(-c3ccccc3)c3ccccc32)cc1	18	19	-8	53*	0	-12	78*
NC(=O)c1oc2ccccc2c1NC(=O)c1ccc(F)cc1	-4	5	12	-47	8	3	x
O=C(CSc1nnc(CNC(=O)c2ccc(F)cc2)o1)Nc1nccs1	-19	-2	5	-15	6	9	x
COc1ccccc1CNC(=O)COC(=O)C1CCN(S(=O)(=O)c2c(Cl)cccc2Cl)CC1	6	-12	-3	-4	5	7	x
Cc1c([N+](=O)[O-])c2ccc(O)cc2n1-c1ccccc1	35	x	31	68*	3	-2	78*
C=CC(=O)N1c2ccccc2Sc2ccc(NC(=O)OCC)cc21	-9	13	95*	80*	15	-20	-116
COc1ccc(C(=O)c2ccc([N+](=O)[O-])cc2)c(OC)c1OC	3	-7	11	4	-5	-13	x

Bioassay records from PubChem BioAssay.
